Most compounds without a hit are left out; they make up all but 1.4% or so of the library.
RXFP1 ag = RXFP1 (human) receptor agonism | Potency, µM (series often up to 57.5 µM), for the others: at the highest dose activation, hits mostly activators | HEK293T-RXFP1 cAMP TR-FRET, 30 min; response scale: percent of porcine relaxin response, buffer zero | 370,000 compounds, 0.3% hits; also: potency is read from the fitted curve at half-maximal effect; % is scaled to controls: 0 for no effect and ±100 for the full control effect; nearly all actives have a fitted effect of over 60% in size
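HEK293 cells stably expressing RXFP1, treated 30 min at 37C with compounds plus PDE4 inhibitor Ro 20174; cAMP measured by HTRF TR-FRET. Normalized to buffer and 29 nM porcine relaxin; EC50 by Hill fit.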
RXFP1 antagonist = blocks the human relaxin receptor RXFP1. Q9HBX9. HEK293-RXFP1, relaxin-stimulated cAMP HTRF, 30 min; active compounds read low. AID 1259400. 350,000 compounds, 0.59% hits. activity change, negative = inhibition, % at 57.5 µM;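 active = activity change of -60% or lower, but not beyond a set lower limit; inconclusive = change between -60% and -40%, or beyond the set limit; inactive = change above -40%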; also: % is scaled to controls: 0 for no effect and ±100 for the full control effect
hERG WT inh = blocks the wildtype human KCNH2 potassium channel | Q12809 | U2OS, BacMam KCNH2, thallium flux FluxOr; active compounds read low | activity change, % at 1.84 µM | 340,000 compounds, 0.37% hits | AID 720551;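 active = maximum activity change below -70%; inconclusive = maximum activity change between -70% and -50%; inactive = maximum activity change above -50%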; also: % is scaled to controls: 0 for no effect and ±100 for the full control effect
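U2OS cells were transduced with wild-type KCNH2 virus (2.03 x 10^8 / mL) for 4 h at room temperature, then cultured overnight at 37 C. Thallium flux was read with FluxOr dye. Rate constants were normalized to DMSO controls.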
Glioma ERSR ind = induces the endoplasmic reticulum stress response in human glioma cells. U87-MG GRP78 promoter luciferase reporter, 16 h. Potency, µM, for the others: at the top dose activation, hits mostly activators. 420,000 compounds, 0.02% hits; also: potency is read from the fitted curve at half-maximal effect; series mostly up to about 76 µM; % of control where 0% means no effect; nearly all actives have a fitted effect of over 35% in size
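Stably transfected U87-MG human glioma cells carrying a GRP78-based luminescent sensor were seeded at 1000 cells/well, pin-dosed with compounds and incubated 16 h. Luciferase reagent was then added, and end-point luminescence was read after 10 min at room temperature.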
KCNH2 3.1 inh = inhibitors of human KCNH2 3.1 potassium channel isoform; activity change, % (tested at about 1.8 µM); U2OS KCNH2 3.1, thallium flux FluxOr; active compounds read low; 340,000 compounds, 0.95% hits; AID 720553;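 active = maximum activity change below -70%; inconclusive = maximum activity change from -70% to -50%; inactive = maximum activity change above -50%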;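 also: thallium influx rate constant from kinetic fluorescence after stimulation buffer; % is scaled to controls: 0 for no effect and ±100 for the full control effect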
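Virally transduced U2OS (3.1 isoform, 4 h infection in dark at RT) → overnight 37 C → FluxOr + Red40 in HBSS/HEPES, 45 min → stimulation buffer, 2 min kinetic read → rate constant vs DMSO controls.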
PTHR1 agonist = PTHR1 (human) receptor agonism; Q03431; HEK293 GP2 PTHR1 cells, GloSensor cAMP luminescence, 1 h; Potency, µM (top dose mostly 115 µM), for inactives: at the top dose activation, hits mostly activators; 410,000 compounds, 0.075% hits; AID 743266; also: potency is read from the fitted curve at half-maximal effect; nearly all actives have a fitted effect of over 55% in size
Target sequence (Q03431 whole entry, looked up): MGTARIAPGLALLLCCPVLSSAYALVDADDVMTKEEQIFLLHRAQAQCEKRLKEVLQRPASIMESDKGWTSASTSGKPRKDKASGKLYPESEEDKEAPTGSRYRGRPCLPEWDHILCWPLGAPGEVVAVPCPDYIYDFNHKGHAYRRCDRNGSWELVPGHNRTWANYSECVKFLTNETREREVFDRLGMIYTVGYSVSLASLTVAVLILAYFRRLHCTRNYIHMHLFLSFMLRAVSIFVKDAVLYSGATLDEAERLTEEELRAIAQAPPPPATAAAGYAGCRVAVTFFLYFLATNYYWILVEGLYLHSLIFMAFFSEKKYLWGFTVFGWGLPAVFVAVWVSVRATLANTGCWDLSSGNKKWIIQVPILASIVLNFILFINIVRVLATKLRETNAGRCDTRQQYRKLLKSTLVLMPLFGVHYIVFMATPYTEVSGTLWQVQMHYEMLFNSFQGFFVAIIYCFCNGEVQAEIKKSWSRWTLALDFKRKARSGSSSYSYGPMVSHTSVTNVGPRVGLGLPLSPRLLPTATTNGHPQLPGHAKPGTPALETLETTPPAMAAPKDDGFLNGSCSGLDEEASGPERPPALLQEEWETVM
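HEK-293-derived GP2 cells expressing PTHR1 and a GloSensor cAMP reporter, 3,000/well, plated overnight, given luciferin plus IBMX (each 0.5 mM as added) for 1 h at 37 °C, then compound for 1 h at 37 °C. Luminescence was read after 15 min at room temperature.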
Active calls of the source: *; [ ] = remark or other dose. Unless noted, calls follow the shape of the dose curve; as a rule, active = well fitted curve in the direction sought with a large enough effect; inconclusive = small, poorly fitted or top-dose-only effect, or another doubt; inactive = no such curve, though single readings can be large; an effect the other way counts as inactive or inconclusive.

How did C=CCNC(=S)Nc1sc2c(c1C(=O)OCC)CCN(C(=O)OCC)C2 do in these assays?
RXFP1 ag: 11%; RXFP1 antagonist: -80*; hERG WT inh: -8; Glioma ERSR ind: -4%; KCNH2 3.1 inh: 1; PTHR1 agonist: -8%[57.5 µM]

How did CC[C@]12c3[nH]c4ccc(OC)cc4c3CCN1C(=O)C(CC(=O)NCCc1ccccn1)C[C@@H]2C(=O)N1CCN(C(=O)c2ccco2)CC1 (stereo partly specified) do in these assays?
hERG WT inh: -3; Glioma ERSR ind: -2%; KCNH2 3.1 inh: 5; PTHR1 agonist: inactive

What do the screens show for `CCc1ccc(-n2c(SCc3cccc(F)c3)nc3[nH]ncc3c2=O)cc1`?
RXFP1 ag: -1%; RXFP1 antagonist: -31; Glioma ERSR ind: 2%; PTHR1 agonist: -7%

How did O=C(CSc1nc(=O)n(Cc2ccco2)c2c1CCC2)NCc1ccccc1 do in these assays?
RXFP1 ag: 6%; Glioma ERSR ind: -1%; PTHR1 agonist: inactive

Results for COc1cc(C2Nc3cccc4cccc(c34)N2)ccc1O ?
RXFP1 ag: -3%; RXFP1 antagonist: -70*; hERG WT inh: 1; Glioma ERSR ind: -2%; KCNH2 3.1 inh: 2; PTHR1 agonist: inactive

Results for O=C(NNC(=O)c1cc(-c2cccnc2)nc2ccccc12)Nc1ccc(Cl)cc1 ?
RXFP1 ag: 0%; RXFP1 antagonist: -73*; hERG WT inh: inconclusive; Glioma ERSR ind: -4%; KCNH2 3.1 inh: -36; PTHR1 agonist: -32%

Results for CC1CCCCC1N1CN=C(Nc2nc3ccccc3s2)NC1 (stereo unspecified) ?
RXFP1 ag: 2%; RXFP1 antagonist: -13; hERG WT inh: -3; Glioma ERSR ind: -4%; KCNH2 3.1 inh: -8; PTHR1 agonist: 0%[57.5 µM]

Results for CCN(CC)S(=O)(=O)c1ccc(N2CCOCC2)c(NS(=O)(=O)c2ccc(C)c(C)c2)c1 ?
RXFP1 ag: 1%; RXFP1 antagonist: -7; hERG WT inh: 6; Glioma ERSR ind: -2%; KCNH2 3.1 inh: -94*; PTHR1 agonist: inactive

Results for CC(=O)Nc1ccc(C(=O)CSc2nnnn2C2CCCC2)cc1 ?
RXFP1 ag: 1%; RXFP1 antagonist: -5; Glioma ERSR ind: 3%; KCNH2 3.1 inh: 0; PTHR1 agonist: -17%

What do the screens show for `CCC(=O)N1CCN(c2ccnc3cc(Cl)ccc23)CC1`?
RXFP1 ag: 1%; RXFP1 antagonist: -5; hERG WT inh: 8; Glioma ERSR ind: -8%; KCNH2 3.1 inh: -11; PTHR1 agonist: inactive

What do the screens show for `COCCCn1c(SCC(=O)N2CCc3ccccc32)nnc1-c1ccco1`?
RXFP1 ag: 3%; RXFP1 antagonist: 3; hERG WT inh: -1; Glioma ERSR ind: -6%; KCNH2 3.1 inh: -22; PTHR1 agonist: -1%[57.5 µM]

How did Cc1ccccc1C(=O)Nc1c(C(=O)N(CCN(C)C)Cc2ccco2)oc2ccccc12 do in these assays?
RXFP1 ag: 1%; RXFP1 antagonist: -1; hERG WT inh: -92*; Glioma ERSR ind: 1%; KCNH2 3.1 inh: -84*; PTHR1 agonist: inactive

Results for CCN(C(=O)CCc1nc(-c2ccc(C)cc2)no1)c1cccc(Cl)c1 ?
RXFP1 ag: 1%; RXFP1 antagonist: -17; Glioma ERSR ind: -5%; PTHR1 agonist: -40%

What do the screens show for `CCCCC1=CC2=C(c3ccco3)C(=O)C(C)(OC(=O)c3ccc(OC)cc3)C(=O)C2=CN1Cc1ccc(OC)cc1` (stereo unspecified)?
RXFP1 ag: 14%

What do the screens show for `COc1ccc(NC(=O)N2CCOCC2)cc1OC`?
RXFP1 ag: 0%; RXFP1 antagonist: -9; hERG WT inh: -4; Glioma ERSR ind: -4%; KCNH2 3.1 inh: -4; PTHR1 agonist: -9%

What do the screens show for `CCCCS(=O)(=O)c1oc(-c2ccc(F)cc2)nc1S(=O)(=O)c1ccccc1`?
RXFP1 ag: 1%; RXFP1 antagonist: -81*; Glioma ERSR ind: -11%; PTHR1 agonist: -36%

What do the screens show for `CCOc1cc(/C=C2/C(=N)N3N=C(CC)SC3=NC2=O)ccc1OC(=O)c1ccco1`?
RXFP1 ag: -2%; RXFP1 antagonist: -28; hERG WT inh: 2; Glioma ERSR ind: -3%; PTHR1 agonist: inactive

How did CS(=O)(=O)N1CCC(C(=O)Nc2ccc(Cl)cc2Cl)CC1 do in these assays?
RXFP1 antagonist: 5; hERG WT inh: -17; Glioma ERSR ind: -3%; KCNH2 3.1 inh: -71*; PTHR1 agonist: -18%

Results for CSCCOC(=O)C1=C(C)Nc2ccc(C)cc2S1 ?
RXFP1 ag: 0%; RXFP1 antagonist: 0; hERG WT inh: 2; Glioma ERSR ind: 3%; KCNH2 3.1 inh: 5; PTHR1 agonist: -15%[57.5 µM]

Results for COc1ccc(C(=O)OCC(=O)Nc2c(C)cccc2C)cc1 ?
RXFP1 ag: -3%; RXFP1 antagonist: -1; hERG WT inh: 11; Glioma ERSR ind: -2%; KCNH2 3.1 inh: 5; PTHR1 agonist: -24%

Results for CCN(CC(=O)Nc1cccc(S(=O)(=O)N2CCCC2)c1)CC(=O)Nc1ccccc1OC ?
RXFP1 ag: -2%; RXFP1 antagonist: -12; hERG WT inh: -5; Glioma ERSR ind: -4%; KCNH2 3.1 inh: 1; PTHR1 agonist: -22%

Results for CCOC(=O)COc1cc(Br)c(/C=N/Nc2ccccc2)cc1OC ?
RXFP1 ag: 27%; RXFP1 antagonist: 25; hERG WT inh: 13; Glioma ERSR ind: 35µM*; KCNH2 3.1 inh: -19; PTHR1 agonist: inactive

Results for CCOC(=O)/C=c1/s/c(=C/c2ccc3cc(OC)ccc3c2)c(=O)n1CC(=O)NCc1ccc2c(c1)OCO2 ?
RXFP1 antagonist: -79*; hERG WT inh: -16; Glioma ERSR ind: -3%; KCNH2 3.1 inh: -12; PTHR1 agonist: inactive

How did Cc1ccc(CNC(=O)CN2CCC(C(N)=O)CC2)cc1 do in these assays?
RXFP1 ag: 1%; RXFP1 antagonist: 13; hERG WT inh: -5; Glioma ERSR ind: -6%; KCNH2 3.1 inh: 3; PTHR1 agonist: -6%[57.5 µM]

What do the screens show for `O=C(c1ccc(Cl)cc1)N1CCN(c2ccnc3cc(Cl)ccc23)CC1`?
RXFP1 ag: -1%; RXFP1 antagonist: -20; hERG WT inh: -10; Glioma ERSR ind: -10%; KCNH2 3.1 inh: -87*; PTHR1 agonist: -27%

Results for COc1ccc(CN2CCC(Oc3cc(C(=O)NC4CC4)ccc3OC)CC2)c(O)c1 ?
RXFP1 ag: 2%; RXFP1 antagonist: 2; hERG WT inh: -109*; Glioma ERSR ind: 1%; KCNH2 3.1 inh: -94*; PTHR1 agonist: -8%
